From PubChem BioAssay (NCI)
“And” between values parts separate entries of the source, which are not always exact repeats. Equal values may be shown once. Compounds without any hit were thinned out: in the full panel of roughly 79,000, 15% have a hit. The source made the active and inactive calls. Rule as the data show it: active = growth inhibition above about 70%; inactive = the rest.

Assays:
[1] = NCI Yeast Anticancer Drug Screen. Data for the rad50 strain (AID 155);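 also: 0% = growth of vehicle-only cultures of the same strain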; details: S. cerevisiae rad50 strain growth inhibition, stronger effect = higher value; at 50.0 µM unless noted
Summary of the method: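 DNA repair mutant yeast, compound exposure, growth read-out; inhibition is taken relative to vehicle.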

[2] = NCI Yeast Anticancer Drug Screen. Data for the mec2-1 strain (AID 157); details: S. cerevisiae mec2-1 strain, stronger effect = higher value; at 50.0 µM unless noted
Summary of the method: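 Vehicle-treated cultures served as reference for growth inhibition of compound-exposed mec2-1 yeast.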

[3] = NCI Yeast Anticancer Drug Screen. Data for the sgs1 mgt1 strain (AID 161);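 also: 0% = growth of cultures given vehicle only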; details: S. cerevisiae sgs1 mgt1 strain, stronger effect = higher value; at 50.0 µM unless noted
Summary of the method: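 Inhibition of yeast growth, normalised to vehicle-treated controls, is reported for a strain bearing genetic alterations in DNA damage repair.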

[4] = NCI Yeast Anticancer Drug Screen. Data for the cln2 rad14 strain (AID 165);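 also: 0% = growth equal to vehicle treated cultures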; details: S. cerevisiae cln2 rad14 strain, stronger effect = higher value; at 50.0 µM unless noted
Summary of the method: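 Each compound was tested on cln2 rad14 yeast. Inhibition of growth was calculated against vehicle-exposed controls.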

[5] = NCI Yeast Anticancer Drug Screen. Data for the bub3 strain (AID 167); details: S. cerevisiae bub3 mutant strain, stronger effect = higher value; at 50.0 µM unless noted
Summary of the method: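 In this screen, a yeast mutant lacking normal mitotic checkpoint function is challenged with compound. Relative growth versus vehicle gives the inhibition value.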

[6] = NCI Yeast Anticancer Drug Screen. Data for the mlh1 rad18 strain (AID 175); details: S. cerevisiae mlh1 rad18 strain growth inhibition, stronger effect = higher value; at 50.0 µM unless noted
Summary of the method: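 Vehicle-treated cultures served as the reference for growth inhibition in a yeast strain carrying DNA damage repair alterations exposed to each compound.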

Measured: growth inhibition

O=C1C=CC=C/C1=C1/SC(c2ccccc2)=C(O)N1c1ccccc1
inactive: [1] -40.2% | [2] -8.2% | [3] -12.5% | [4] -17.3% | [5] -19.9% | [6] -18.5%

CC(=O)Oc1cccc2c1C(=O)c1c(OC(C)=O)cc(C)cc1C2=O
inactive: [1] 10.8% | [2] 5.35% | [3] 1.85% | [4] -0.85% | [5] -41% | [6] -15.6%

COc1ccc(NC(=O)C(C)Oc2ccc(OCC3CCCCC3)cc2)cc1 (stereo not given)
inactive: [1] -22.9% | [2] -40.5% | [3] -42% | [4] -26.1% | [5] -56.9% | [6] -29.6%

CCCNC(=O)Oc1ccccc1C(=O)NCO
inactive: [1] -3.5% | [2] 0.4% | [3] -9.35% | [4] -14.1% | [5] 16.8% | [6] -6.4%

O=C(CCCCCCCC(=O)NO)NO
inactive: [1] -10.8% | [2] 6.6% | [3] 12.8% | [4] 3.65% | [5] 2.5% | [6] -9.4%

Nc1nc2c(c(=O)[nH]1)N(C=O)C(CCNc1ccc(C(=O)NC(CCC(=O)O)C(=O)O)cc1)CN2 (stereo not given)
inactive: [1] 5.35% | [2] -12.2% | [3] 2.55% | [4] -12.6% | [5] 9% | [6] 3.25%

C=C1C(=O)C23[C@H](O)C1CC[C@H]2[C@]12COC3(O)[C@@H](O)[C@@H]1C(C)(C)CC[C@@H]2O
inactive: [1] 3.65% | [2] -20.6% | [3] 19.8% | [4] -0.6% | [5] -0.5% | [6] -46.1%

O=S1(=O)CS/C(=N\C(=S)N(c2ccccc2)c2ccccc2)N1c1ccccc1
inactive: [1] 32.5% | [2] -11.3% | [3] -3.4% | [4] 18.2% | [5] 4.75% | [6] 2.2%

O=C(O)C(c1ccccc1)N1C(=O)C(Cl)=C(Cl)C1=O (stereo not given)
inactive: [1] -0.1% | [2] -6.35% | [3] 1.4% | [4] -10.8% | [5] 1.15% | [6] 10.8%

CC(=O)[CH-]C(=O)c1ccccc1.CC(=O)[CH-]C(=O)c1ccccc1.CC(C)CCCC(C)[C@H]1CCC2[C@@H]3CCC4C[C@@H]([O-])CC[C@]4(C)C3CC[C@@]21C.CC(C)CCCC(C)[C@H]1CCC2[C@@H]3CCC4C[C@@H]([O-])CC[C@]4(C)C3CC[C@@]21C.Cl.[Ti+4] (stereo not given in full)
inactive: [1] 14.4% | [2] 1.25% | [3] 21.4% | [4] -12.1% | [5] 25.6% | [6] -0.95%

O=C(CCl)Nc1cc2ccccc2oc1=O
inactive: [1] 21% | [2] 42.4% | [3] 20.6% | [4] 41% | [5] 5.45% | [6] -1.85%

COC(=O)c1ccccc1NC(=O)c1c(-c2ccccc2Cl)noc1C
active: [1] 72% | [3] 88.6% | [5] 77.2%
inactive: [2] 67.8% | [4] 46.9% | [6] 54.9%

COc1cc(OC)cc(C(=O)CC(=O)c2cc(OC)cc(OC)c2)c1
inactive: [1] -49.6% | [2] -38.3% | [3] -69% | [4] -7.9% | [5] -33.4% | [6] -26.1%

CC(C)COC(=O)/C=C/c1ccccc1
inactive: [1] 19.8% | [2] 16.6% | [3] 20.6% | [4] 7.3% | [5] 2.9% | [6] 11.6%

CN(C=O)c1c(F)cc(N=Nc2ccccc2)cc1F
inactive: [1] 2.8% | [2] 1.15% | [3] 6.65% | [4] -16.1% | [5] 2.25% | [6] 9.7%

CCCC(=O)OCC1OC(n2cc(F)c(=O)[nH]c2=O)CC1OC(=O)CCC (stereo not given)
inactive: [1] 4.1% | [2] 7.9% | [3] 13.9% | [4] -4.3% | [5] -13.9% | [6] 10.2%

O=C(NCc1ccccc1)c1n[nH][nH]c1=O
inactive: [1] 3.05% | [2] 5.8% | [3] 12.2% | [4] -8.15% | [5] -3.3% | [6] 20.6%

C=CC(=O)Nc1ccccc1
inactive: [1] 16.4% | [2] -8.05% | [3] 8.25% | [4] -8.35% | [5] -10% | [6] 5.55%

CC(Oc1ccc(OCC2CCCCC2)cc1)C(=O)N(CCO)CCO (stereo not given)
inactive: [1] 21.2% | [2] -19.9% | [3] 25.6% | [4] 11.9% | [5] -43.4% | [6] 6.65%

Cc1ccc(C2=NN(c3ccccc3)C(c3ccccc3)C2NC2CCCCC2)cc1 (stereo not given)
inactive: [1] 41.1% | [2] -12.3% | [3] 19.6% | [4] -27.4% | [5] 0.5% | [6] 10.3%

C/C(=C\c1ccccc1)c1ccccn1
inactive: [1] -2.25% and -1.9% | [2] -4.6% and -17.4% | [3] -6.25% and 10.8% | [4] -68.8% and -22.6% | [5] -19.1% and 15.2% | [6] -7.4% and 8.3%

CCOc1ccc2nc(NC(=O)C(=O)C(c3cnc4ccccc4n3)[N+](=O)[O-])sc2c1 (stereo not given)
inactive: [1] 23.6% | [2] -13.4% | [3] 24.4% | [4] 8.95% | [5] -22.4% | [6] 13.8%

CC(=O)c1ccccc1NC=O
inactive: [1] -7.55% | [2] -10.2% | [3] -12.1% | [4] -40.9% | [5] -15.3% | [6] 4.15%

Cc1c(OCCCOc2ccc3c(=O)cc(-c4ccccc4)oc3c2C)ccc2c(=O)cc(-c3ccccc3)oc12
inactive: [1] -35.6% | [2] -18.1% | [3] -13.7% | [4] 31.5% | [5] -39.9% | [6] -31.8%

CSC(SC)c1cc(C)no1
inactive: [1] -11.3% | [2] 12.2% | [3] -7.45% | [4] 34.6% | [5] -10.2% | [6] -9.15%

Brc1ccccc1C#Cc1ccccc1Br
inactive: [1] 0.7% | [2] -4.6% | [3] 16.3% | [4] -1.25% | [5] 10.1% | [6] 19.1%

CC(C)c1cc(C(C)C)c(S(=O)(=O)N/N=C2\C=CCC(C)(C)C2)c(C(C)C)c1
inactive: [1] 41.1% | [2] 5.05% | [3] 24.1% | [4] -47.4% | [5] -4.7% | [6] 18.9%

C[N+](C)=c1nc(N2CCOCC2)ss1
inactive: [1] 1.95% | [2] 0.65% | [3] 6.8% | [4] 8.95% | [5] -63.4% | [6] -16.9%

O=C1OCCOCCOCCOCCOCCOC(=O)c2cccc1n2
inactive: [1] 18.1% | [2] 12.2% | [3] 20.4% | [4] 18.1% | [5] 12.5% | [6] 16.1%

COCCOC(=O)COc1ccccc1
inactive: [1] 22.1% | [2] 23% | [3] 16.2% | [4] 3.5% | [5] -8% | [6] -1.15%

CCC(C)(O)c1cn(-c2ccc(Cl)cc2)nn1 (stereo not given)
inactive: [1] -31.4% | [2] -32.9% | [3] -4.4% | [4] 16.4% | [5] -6.55% | [6] 0.25%

C(=C/c1ccccc1)/c1ccccc1
inactive: [1] -6.45% | [2] -16.1% | [3] -25.6% | [4] 8.85% | [5] -2.65% | [6] -2.15%

CC(O)C(=O)N(CCO)c1ccccc1 (stereo not given)
inactive: [1] 13.4% | [2] 1.2% | [3] -5.5% | [4] 3.25% | [5] 2.2% | [6] -21.4%

COC1OC(COC(=O)c2ccc([N+](=O)[O-])cc2)C2SC12 (stereo not given)
inactive: [1] 9.5% | [2] -9.1% | [3] 1.8% | [4] -27.6% | [5] 6.7% | [6] 2.65%

COc1ccc(N2CC[N+](c3ccc(N(C)C)cc3)=C2C2=[N+](c3ccc(N(C)C)cc3)CCN2c2ccc(OC)cc2)cc1
inactive: [1] 0.3% | [2] -6.8% | [3] -17.4% | [4] -7.6% | [5] -10.2% | [6] 20.5%
